Screening results: PubChem BioAssay, National Center for Advancing Translational Sciences (NCATS)
KB-3-1 tox = KB-3-1 parental cell cytotoxicity; 400,000 compounds, 1.4% hits; Potency, µM (top dose mostly 46.1 µM), hits mostly cytotoxic; AID 1347075; KB-3-1 viability, CellTiter-Glo ATP luminescence, 72 h; further: nearly all actives have a fitted effect of over 60% in size
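Cytotoxicity in the drug-sensitive parental line KB-3-1 was scored as loss of CellTiter-Glo luminescence following 72 h incubation with compound. Values come from curve fitting of normalized concentration-response data.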
KB-V1 cytotox = kills drug-selected multidrug resistant KB-V1 cells; Potency, µM (top dose mostly 46.1 µM), hits mostly cytotoxic; AID 1347076; 400,000 compounds, 3.4% hits; KB-V1 MDR cells viability, CellTiter-Glo, 72 h; further: nearly all actives have a fitted effect of over 60% in size
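KB-V1, DMEM (no phenol red) + 10% FBS; cpd pin-transferred, titration series; 72 h, 37 degrees C; CellTiter-Glo, luminescence. Data normalized, curve-fit.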
RGS4 inhibitor = blocks human RGS4-accelerated GTP hydrolysis | 390,000 compounds, 0.039% hits | Transcreener GDP fluorescence polarization, RGS4-accelerated GTP hydrolysis | AID 504845 | Potency, µM (titrated, usually from 114 µM), most hits filed as inhibitors; further: nearly all actives have a fitted effect of over 75% in size
Target sequence (P49798 whole entry, looked up): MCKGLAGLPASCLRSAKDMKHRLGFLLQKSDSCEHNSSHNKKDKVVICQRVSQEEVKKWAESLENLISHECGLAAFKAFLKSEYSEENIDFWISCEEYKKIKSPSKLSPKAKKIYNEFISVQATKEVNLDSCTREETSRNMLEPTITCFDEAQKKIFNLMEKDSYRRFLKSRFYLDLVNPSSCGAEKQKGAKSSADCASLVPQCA
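MLSMR compounds (23 nl, pin-transferred) preincubated 10 min at room temperature with a 500nM (2x) first reagent, then RGS4 at 900nM (2x) plus Transcreener GDP mix added; fluorescence polarization (620/688 nm) read before and after 90 min at 30 °C.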
TSG101-PTAP inh = blocks PTAP/TSG101 interaction to inhibit HIV-1 budding; AID 493005; Fluorescence polarization, FITC-PTAP peptide / Tsg101 binding; Q99816; Potency, µM (highest dose often 115 µM), actives largely listed as inhibitors; 340,000 tested, under 10 active; active means well fitted inhibition curve with a large enough effect in the main read-out, with a control signal flat, not every such curve was filed as active; inconclusive means small, poorly fitted or top-dose-only effect, or effect the other way, or a change in a side signal; inactive means no such curve, though single readings can be large or run the other way
Target sequence (Q99816 whole entry, looked up): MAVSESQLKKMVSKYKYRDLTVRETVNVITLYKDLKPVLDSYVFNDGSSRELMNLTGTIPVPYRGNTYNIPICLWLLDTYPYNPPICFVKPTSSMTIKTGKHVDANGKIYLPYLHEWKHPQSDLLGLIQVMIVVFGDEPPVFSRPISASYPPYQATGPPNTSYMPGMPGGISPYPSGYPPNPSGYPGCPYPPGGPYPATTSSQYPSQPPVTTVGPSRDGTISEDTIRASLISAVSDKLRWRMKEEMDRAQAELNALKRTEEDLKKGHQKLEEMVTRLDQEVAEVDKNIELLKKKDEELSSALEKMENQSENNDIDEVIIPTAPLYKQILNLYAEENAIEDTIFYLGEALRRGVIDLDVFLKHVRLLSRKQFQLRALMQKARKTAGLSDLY
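Fluorescence anisotropy tracks displacement of a FITC-tagged PTAP peptide (50 nM) from the Tsg101 binding domain (10 uM), following a 20 min room-temperature incubation at pH 7.5.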
SW480 rerep = induces DNA re-replication in SW480 colon adenocarcinoma cells | Potency, µM (top dose mostly 46.1 µM), most hits filed as activators | 340,000 compounds, 1.8% hits | AID 624297 | SW480 DNA re-replication, Hoechst DNA content imaging, 48 h; further: nearly all actives have a fitted effect of over 55% in size
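First, 250 cells per well were seeded. Next, compound or vehicle (23 nL) was pinned in, plates sat 48 hr at 37 C. Finally Hoechst was added for 40 min before fluorescence scanning.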
MCF10A rereplic = DNA re-replication induction in MCF 10a cells. MCF 10A DNA re-replication, Hoechst nuclear intensity, 48 h. Potency, µM (series often up to 46.1 µM), actives largely listed as activators. 350,000 compounds, 2.9% hits. AID 624296; further: nearly all actives have a fitted effect of over 50% in size
Each line names hits and unclear results; the compound was inactive in the other large screens. Shown are actives, neighbours in structure and some others; about 6.6% of the full set was active somewhere. Unless noted, the call rests on the fitted dose curve; in most records, active means well fitted curve in the direction sought with a large enough effect; inconclusive means small, poorly fitted or top-dose-only effect, or another doubt; inactive means no such curve, though single readings can be large; an effect the other way counts as inactive or inconclusive.

Cc1ccc(NC(=O)[C@@H](c2ccccc2)N2Cc3ccccc3C2=O)cc1F	none (no result: TSG101-PTAP inh, SW480 rerep, MCF10A rereplic)
O=C(CN1C(=O)C2C3CCC(C3)C2C1=O)OCC(=O)c1cccc([N+](=O)[O-])c1 (configuration not stated)	none
Cc1ccccc1S(=O)(=O)N1CCN(c2nc(-c3cccs3)nc3ccccc23)CC1	none (no result: KB-3-1 tox, KB-V1 cytotox, TSG101-PTAP inh, SW480 rerep, MCF10A rereplic)
Cc1ccc(C(=O)N2CCN(Cc3ccc4c(c3)OCO4)CC2)cc1S(=O)(=O)N1CCOCC1	KB-V1 cytotox 16µM
CCOC(=O)Cn1c(=O)oc2cc(S(=O)(=O)N3CCC(C(=O)OCC)CC3)ccc21	none (no result: TSG101-PTAP inh, SW480 rerep, MCF10A rereplic)
CCOc1ccc(NC(=O)CN2CCSc3ccc(S(=O)(=O)N4CCCC4)cc32)cc1	KB-3-1 tox inconclusive, KB-V1 cytotox 10µM (no result: TSG101-PTAP inh, SW480 rerep, MCF10A rereplic)
CCOC(=O)C1=C(CSc2nc(-c3ccccc3)ccc2C#N)OC(N)=C(C#N)C1c1ccc(OC)cc1 (configuration not stated)	SW480 rerep inconclusive, MCF10A rereplic 16µM
O=C(Cc1csc(Nc2nc(=S)[nH]c3ccccc23)n1)N1CCN(c2cccc(Cl)c2)CC1	KB-3-1 tox 23µM, KB-V1 cytotox 18µM, MCF10A rereplic inconclusive
CCOC(=O)c1cc(-c2cccc([N+](=O)[O-])c2)n[nH]1	none
CC(=O)OCC1OC(OC2C[C@]3(C)C(CC(O)C4C([C@](C)(CCC=C(C)C)OC5OC(CO)C(O)C(O)C5O)CC[C@]43C)[C@@]3(C)CCC(O)C(C)(C)C23)C(O[C@@H]2OC(C)C(O)C(O)C2O)C(O)C1O (some centres not stated)	MCF10A rereplic 0.517µM
CCOC(=O)/C(=N\Nc1ccccc1)P(=O)(c1ccccc1)c1ccccc1	KB-V1 cytotox 12µM
CCOC(=O)c1sc2nc3c(SCCC#N)cc(C(=O)c4cc(F)ccc4O)cn3c(=O)c2c1C	none
COc1cc(/C=C/C(=O)c2ccc3c(c2)OCCO3)cc(Br)c1OCC(=O)N(C)C	KB-3-1 tox 5.2µM, KB-V1 cytotox 2.3µM, RGS4 inhibitor inconclusive, SW480 rerep 4.6µM, MCF10A rereplic inconclusive
CCc1ccccc1NC(=O)Nc1cc(C(=O)NCc2ccc(OC)cc2)ccc1N1CCCC1	none (no result: TSG101-PTAP inh, SW480 rerep, MCF10A rereplic)
COc1ccc(-c2nc3cc(NC(=O)c4ccc(C)cc4)ccc3o2)cc1Cl	KB-3-1 tox inconclusive, KB-V1 cytotox inconclusive (no result: TSG101-PTAP inh, SW480 rerep, MCF10A rereplic)
Cc1cc(-c2ccc(S(=O)(=O)Nc3ccccc3F)s2)on1	none (no result: TSG101-PTAP inh, SW480 rerep, MCF10A rereplic)
COC(=O)c1ccc(/C(O)=C(\C#N)c2nc3ccccc3s2)cc1	KB-V1 cytotox 8.2µM
CC1=C([N+](=O)[O-])C(c2cccc(Br)c2)C2=C(N1)c1ccccc1C2=O (configuration not stated)	KB-3-1 tox 1.6µM, KB-V1 cytotox inconclusive, SW480 rerep 0.65µM, MCF10A rereplic inconclusive
Brc1ccc(C2C=Cc3ccccc32)cc1 (configuration not stated)	KB-3-1 tox inconclusive (no result: RGS4 inhibitor, TSG101-PTAP inh, SW480 rerep, MCF10A rereplic)
COc1cccc(Cn2c(NCC(C)C)nc3c2c(=O)n(C)c(=O)n3C)c1	KB-V1 cytotox 3.3µM, MCF10A rereplic inconclusive
O=CNCc1nc2ccccc2n1CCCc1ccccc1	none
CC(C)c1nn2c(=O)cc(COC(=O)c3ccc(NC(=O)C4CCCCC4)cc3)nc2s1	none (no result: KB-3-1 tox, KB-V1 cytotox, TSG101-PTAP inh, SW480 rerep, MCF10A rereplic)
O=C(/C=C/c1ccco1)N(Cc1ccccc1)C1CCS(=O)(=O)C1 (configuration not stated)	SW480 rerep 15µM
Cc1ccc(NC(=O)C2CCCN(S(=O)(=O)c3c(C)n[nH]c3C)C2)c(C)c1 (configuration not stated)	none (no result: TSG101-PTAP inh, SW480 rerep, MCF10A rereplic)
C=C[C@]1(C)C=C2CC[C@H]3[C@@](C)(CCC[C@@]3(C)C(=O)O)[C@@H]2CC1	none
CC(CNC(=O)c1cnn(-c2ccc(F)cc2)c1-n1cccc1)c1ccccc1 (configuration not stated)	KB-3-1 tox inconclusive, KB-V1 cytotox 21µM (no result: TSG101-PTAP inh, SW480 rerep, MCF10A rereplic)
COc1ccccc1NC(=O)Cn1nnc(-c2ccccc2NS(=O)(=O)c2ccccc2)n1	KB-3-1 tox inconclusive, KB-V1 cytotox 5.8µM, SW480 rerep inconclusive
Cc1cc(C)n(Cc2ccc(NC(=O)c3ccc(COc4ccccc4Br)cc3)cc2)n1	KB-3-1 tox 16µM, KB-V1 cytotox 2.6µM
Cc1ccc(OCC(=O)Nc2nnc(S(=O)(=O)N3c4ccccc4CC3C)s2)cc1 (configuration not stated)	none (no result: TSG101-PTAP inh, SW480 rerep, MCF10A rereplic)
Cc1ccc(-n2c(-c3ccc(Cl)cc3)c[n+]3c2CCC3)cc1	KB-3-1 tox 4.6µM
CCc1ccccc1N(C)S(=O)(=O)c1ccc2c(c1)C(C)(C)C(=O)N2C	none (no result: TSG101-PTAP inh, SW480 rerep, MCF10A rereplic)
CCOC(CN=c1nc(N(C)C)ss1)OCC	KB-V1 cytotox inconclusive, SW480 rerep inconclusive, MCF10A rereplic inconclusive
CN(CC(=O)Nc1cccc(F)c1)CC(=O)Nc1cccc(S(=O)(=O)N2CCCCC2)c1	none
CCCCCn1c(=N)c(S(=O)(=O)c2ccc(Cl)cc2)cc2c(=O)n3cccc(C)c3nc21	KB-3-1 tox inconclusive, KB-V1 cytotox 8.2µM, MCF10A rereplic inconclusive
CC1(C)[C@@H](O)CC[C@]2(C)C3C(O)C=C4[C@H]5C[C@@](C)(CO)CC[C@]5(C)CC[C@]4(C)[C@]3(C)CC[C@@H]12 (some centres not stated)	MCF10A rereplic 13µM
CCC(C)(C)n1nnnc1C(c1cc2cc(OC)ccc2[nH]c1=O)N1CCc2ccccc21 (configuration not stated)	KB-3-1 tox inconclusive, KB-V1 cytotox 18µM
O=C(Nc1cccnc1)c1ccc(COc2ccccc2Cl)o1	KB-3-1 tox inconclusive, KB-V1 cytotox inconclusive
COc1cccc(NC(=O)CN(C)C(=O)CSc2ccc3c(c2)OCCO3)c1	KB-V1 cytotox 21µM
COc1ccc(CC(NC(C)=O)C(=O)NC2CCN(c3nc(C)cc(C)c3C#N)CC2)cc1OC (configuration not stated)	MCF10A rereplic 0.58µM
O=c1[nH]c2ccccc2nc1/C=C/c1ccc(Cl)cc1	RGS4 inhibitor inconclusive, SW480 rerep 20.6µM, MCF10A rereplic 18.4µM
Cc1ccc(NC2=CC(=O)C(=O)c3ccccc32)c(C)c1	KB-3-1 tox inconclusive, KB-V1 cytotox inconclusive
COc1ccccc1CN(C)CC(=O)Nc1cccc(S(=O)(=O)N2CCCCC2)c1	KB-V1 cytotox inconclusive, MCF10A rereplic inconclusive
C/C(=N\NC(=O)CN1CCN(Cc2ccccc2)CC1)c1cccs1	none
CCCC(c1c(C)n(C)n(-c2ccccc2)c1=O)c1c(C)n(C)n(-c2ccccc2)c1=O	KB-3-1 tox 20.6µM, KB-V1 cytotox inconclusive
CCN1CCN(c2ncc3c(n2)CC(c2ccc(OC)c(OC)c2)CC3=O)CC1 (configuration not stated)	KB-3-1 tox 16µM, KB-V1 cytotox 21µM, SW480 rerep inconclusive, MCF10A rereplic inconclusive
O=C(Nc1ccn(Cc2ccccc2F)n1)c1ccc(COc2ccccc2Cl)cc1	KB-3-1 tox inconclusive, KB-V1 cytotox 2.6µM, MCF10A rereplic inconclusive
